Screening results deposited in PubChem BioAssay by several laboratories.
An excerpt weighted towards active compounds, which were near 2.7% of everything screened.
Bim-Mcl-1: disrupts Bim peptide binding to human Mcl-1; Q07820; Bead-based flow cytometry, Bim peptide-Mcl-1 binding; inhibition, % at 10 µM; AID 1009; 190,000 tested, 0.1% active; in the data active = inhibition above about 40%
Target sequence (Q07820 whole entry, looked up): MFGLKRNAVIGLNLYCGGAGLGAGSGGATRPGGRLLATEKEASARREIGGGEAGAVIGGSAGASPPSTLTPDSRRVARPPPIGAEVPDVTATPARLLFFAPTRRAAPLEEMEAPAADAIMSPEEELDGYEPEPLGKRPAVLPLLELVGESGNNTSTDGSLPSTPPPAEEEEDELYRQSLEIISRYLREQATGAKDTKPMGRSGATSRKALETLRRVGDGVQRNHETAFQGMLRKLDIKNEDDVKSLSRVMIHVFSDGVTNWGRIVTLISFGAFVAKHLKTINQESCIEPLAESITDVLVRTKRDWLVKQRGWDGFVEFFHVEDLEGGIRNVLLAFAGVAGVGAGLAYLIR
Mcl1 Bid PPI: disrupts binding of human Mcl-1 to Bid peptide | TR-FRET Mcl-1/Bid-Dy647 peptide binding, 1536-well | inhibition, % at 21.7 µM | 220,000 tested, 0.97% active;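 active = compounds that cut the binding signal by more than half at the single screening dose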;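 also: His-tagged Mcl-1 with europium anti-His antibody binding Bid BH3 peptide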
14-3-3 Bad inh: disrupts binding of bovine 14-3-3 zeta to phospho-Bad peptide | P63103 | TR-FRET 14-3-3zeta/Dy647-pBad peptide displacement, 1 h | inhibition, % at 21.7 µM | 220,000 tested, 0.71% active;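 active = inhibition above about 70%, limit read from the data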
Target sequence (P63103 whole entry, looked up): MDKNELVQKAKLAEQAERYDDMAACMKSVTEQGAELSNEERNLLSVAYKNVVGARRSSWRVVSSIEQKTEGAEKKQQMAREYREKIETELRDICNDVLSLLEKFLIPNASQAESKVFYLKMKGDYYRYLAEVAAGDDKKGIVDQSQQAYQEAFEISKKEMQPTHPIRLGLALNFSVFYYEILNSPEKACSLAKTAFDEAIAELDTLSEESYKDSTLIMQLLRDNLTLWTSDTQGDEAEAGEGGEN
eIF4E-4G inh: inhibitors of eIF4E and eIF4G interaction in translation initiation | inhibition, % at 21.7 µM | TR-FRET eIF4E-eIF4GI(517-606) binding, 2 h | P63073+Q04637 | 220,000 tested, 0.37% active;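 active = inhibition above about 30%, limit read from the data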
Pf gametocyte: inhibitors of late stage P. falciparum gametocyte viability. P. falciparum stage V gametocytes, ATP luminescence, 24 h. inhibition, % at 10.9 µM. 150,000 tested, 0.065% active. AID 743093;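 active = inhibition above the mean plus 3 SD of compounds within the control limits, set per campaign, cut at about 38% in these data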
Mcl1 Noxa PPI: Mcl-1/Noxa interaction inhibition; Q07820; TR-FRET Mcl-1/Noxa peptide binding, 2 h; AID 1022; 220,000 tested, 1.5% active; inhibition, % at 21.7 µM;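 active = compounds that cut the protein-peptide binding signal by more than 50% relative to plate controls in a single-dose test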;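 also: His-tagged Mcl-1 with rhodamine Noxa BH3 peptide and terbium anti-His antibody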
Large screens that a line does not name were inactive; [ ] = remark or other dose.

COc1ccc2[nH]c3c(C)c4ccncc4c(C)c3c2c1	eIF4E-4G inh 33, Mcl1 Noxa PPI 86 (no result: Bim-Mcl-1, Pf gametocyte)
Cn1c(SCC(=O)Nc2ccc3nc(SCC(=O)N4CCCC4)sc3c2)nnc1-c1ccc(N)cc1	Mcl1 Noxa PPI 100 (no result: Pf gametocyte)
Cc1ccc(-n2c(SCC(=O)NCCN3C(=O)CSC3=O)nnc2-c2ccccc2)cc1C	Mcl1 Bid PPI 51.5 (no result: Pf gametocyte)
COc1ccc(NC(C)=O)cc1C#N	none
O=C1Cc2ccccc2C(c2ccccc2)N1 (configuration not stated)	14-3-3 Bad inh 79 (no result: Pf gametocyte)
Cc1cnc(C(=O)OCC(=O)Nc2oc(-c3ccccc3)c(-c3ccccc3)c2C#N)cn1	Mcl1 Noxa PPI 54.3
O=C1OC(c2cccs2)=N/C1=C\c1ccc(-c2ccccc2Cl)o1	none (no result: Pf gametocyte)
Cc1cc(C)nc(/N=C(\N)N2CCc3ccccc32)n1	Bim-Mcl-1 49.0
O=C(Cc1ccc(Cl)cc1)N/N=C/c1cccc(O)c1	none (no result: Bim-Mcl-1, Mcl1 Bid PPI, 14-3-3 Bad inh, eIF4E-4G inh, Mcl1 Noxa PPI)
Cc1ccc(C(=O)NNC(=O)c2ccc3ccccc3c2O)cc1	none (no result: Bim-Mcl-1, Mcl1 Bid PPI, 14-3-3 Bad inh, eIF4E-4G inh, Mcl1 Noxa PPI)
O=C(Oc1ccc[nH]c1=O)c1cccc(Cl)c1	none (no result: Bim-Mcl-1, Pf gametocyte)
Cc1ccc(-c2ccc(/C=C3\C(=O)ON=C3c3ccccc3)o2)c([N+](=O)[O-])c1	none (no result: Mcl1 Noxa PPI)
CC(CSc1nnnn1-c1ccccc1)Cn1c(N2CCN(C)CC2)nc2c1c(=O)[nH]c(=O)n2C (configuration not stated)	Mcl1 Noxa PPI 52
O=C(COc1ccc(Br)cc1Cl)c1ccc[nH]1	none
CC1=CN2C(=N)/C(=C/c3ccco3)C(=O)N=C2S1	none
COc1ccccc1-c1nc(-c2ccc(Br)cc2)no1	none (no result: Pf gametocyte)
CCOC(=O)c1c(NC(=O)CN(C)C)sc(C(=O)N(CC)CC)c1C	Mcl1 Bid PPI 70 (no result: Pf gametocyte)
CC(C)CCOc1cccc(OCC(=O)O)c1	none
O=C(CSc1ccsc1[N+](=O)[O-])N1CCCCCC1	none
O=S(=O)(c1ccc2nc(Cc3cccc(C(F)(F)F)c3)[nH]c2c1)N1CCOCC1	none (no result: Pf gametocyte)
O=C(CC12CC3CC(CC(C3)C1)C2)NC1CC1	none (no result: Bim-Mcl-1, Mcl1 Bid PPI, 14-3-3 Bad inh, eIF4E-4G inh, Mcl1 Noxa PPI)
CC1C/C(=C/c2ccco2)C(=O)/C(=C/c2ccco2)C1 (configuration not stated)	Mcl1 Noxa PPI 53 (no result: Pf gametocyte)
COc1ccc(NC(=O)NCCCN2CCN(c3cc(C)ccc3C)CC2)cc1	Mcl1 Noxa PPI 55 (no result: Pf gametocyte)
C/C(=N\N1CCN(Cc2ccc(Cl)cc2)CC1)c1ccc([N+](=O)[O-])cc1	none (no result: Bim-Mcl-1)
Cc1nc(N)sc1-c1csc(NCc2ccccc2)n1	none
O=C(N/N=C/c1cccnc1)c1cccc(S(=O)(=O)N2CCCC2)c1	Bim-Mcl-1 55
CCOC(=O)C1CCN(C(=O)Nc2c(-c3ccccc3)noc2C)CC1	none (no result: Bim-Mcl-1)
Cc1cc(CNC(=O)C2(C(F)(F)F)C/C(=C\Cc3ccccc3)CCCO2)nn1C (configuration not stated)	none (no result: Bim-Mcl-1, Mcl1 Bid PPI, 14-3-3 Bad inh, eIF4E-4G inh, Mcl1 Noxa PPI)
O=C1Cc2ccccc2C(c2ccc(Cl)cc2)N1 (configuration not stated)	none (no result: Bim-Mcl-1)
O=C(C1CCCN(Cc2cccnc2)C1)N1CCCCC1 (configuration not stated)	Mcl1 Bid PPI 52
O=C(COC(=O)c1ccc(Br)o1)Nc1ccc(S(=O)(=O)N2CCCC2)cc1	Mcl1 Bid PPI 60 (no result: Pf gametocyte)
Cc1ccc(-c2noc(-c3ccccc3C(=O)N3CCCC3)n2)cc1	none
O=C(NCC1COc2ccccc2O1)C1CCN(S(=O)(=O)c2cccc3nsnc23)CC1 (configuration not stated)	14-3-3 Bad inh 85
O=C(Nc1sc2c(c1C(=O)O)CCC2)c1ccccc1	Mcl1 Bid PPI 72.1, 14-3-3 Bad inh 83.2
O=C(/C=C/c1ccc2c(c1)OCO2)Nc1nc(-c2ccc(F)cc2)cs1	none (no result: Pf gametocyte)
COc1ccc(N2CCC(CNC(=O)Nc3cccc(OC)c3)C2)cc1 (configuration not stated)	Mcl1 Noxa PPI 89.0 (no result: 14-3-3 Bad inh, eIF4E-4G inh)
COCCn1nnnc1CN1CCOCC1	14-3-3 Bad inh 75
Cc1c(Cl)cccc1NS(=O)(=O)c1ccc2c(c1)C1C=CCC1C(c1ccc(C(=O)O)cc1)N2 (configuration not stated)	Mcl1 Bid PPI 100.5, 14-3-3 Bad inh 90.7, eIF4E-4G inh 49.7, Mcl1 Noxa PPI 103.1 (no result: Pf gametocyte)
O=C(/C(=N/N=C/c1ccc(O)c(O)c1O)c1ccccc1)c1ccccc1	Mcl1 Noxa PPI 51.8
COc1ccc(/C=N/NS(=O)(=O)c2ccc(C)cc2)cc1OC(=O)c1ccccc1	none
COc1cc(CN2CCN(C(=O)CC(C)C)CC2)cc(OC)c1O	Mcl1 Bid PPI 51 (no result: Pf gametocyte)
COc1ccccc1N1CCN(S(=O)(=O)Cc2ccccc2Cl)CC1	eIF4E-4G inh 31 (no result: Pf gametocyte)
CC1(OC(=O)C2CCCC2)C(=O)C=C2C=C3CCCCN3C=C2C1=O (configuration not stated)	none (no result: Bim-Mcl-1, Pf gametocyte)
Cc1cccc(C(=O)Nc2cccc(NC(=O)c3ccccc3)c2)c1	none (no result: Bim-Mcl-1, Mcl1 Bid PPI, 14-3-3 Bad inh, eIF4E-4G inh, Mcl1 Noxa PPI)
CN1CCN(C(=S)c2cn(Cc3ccccc3F)c3ccccc23)CC1	Mcl1 Bid PPI 86
O=C(CNC(=O)c1ccccc1Br)N/N=C/c1cc(Br)ccc1O	14-3-3 Bad inh 93 (no result: Pf gametocyte)
O=C(CN1CCC(N2CCCCC2)CC1)N1CCCc2ccccc21	14-3-3 Bad inh 87 (no result: Pf gametocyte)
CCOC(=O)c1ccc(Nc2nc(-c3cccnc3)nc3ccccc23)cc1	14-3-3 Bad inh 75[fluorescence artefact?]
C#CCn1c(=O)cc(C)c2ccccc21	none
COc1ccc(C2C(C#N)=C(N)OC3=C2C(=O)CC(C)C3)c(OC)c1OC (configuration not stated)	Mcl1 Bid PPI 53
CC1CCN(C(c2ccc(N(C)C)cc2)c2nnnn2C(C)(C)C)CC1 (configuration not stated)	Mcl1 Noxa PPI 78
O=c1c2ccccc2sn1-c1ccccc1	eIF4E-4G inh 54
N=Nc1c(O)n(CC(=O)Nc2ccccc2)c2ccccc12	none (no result: Bim-Mcl-1, Mcl1 Bid PPI, 14-3-3 Bad inh, eIF4E-4G inh, Mcl1 Noxa PPI)
C/C(=N/NC(=O)c1cc(O)c(O)c(O)c1)c1ccc([N+](=O)[O-])cc1	Mcl1 Noxa PPI 58.6
COC(=O)c1cn(C(=O)c2ccc(OC)cc2)c2ccccc12	none (no result: Bim-Mcl-1, Mcl1 Bid PPI, 14-3-3 Bad inh, eIF4E-4G inh, Mcl1 Noxa PPI)
O=[N+]([O-])c1ccc(O)c(/C=N/Nc2ccc(Cl)nn2)c1	Mcl1 Noxa PPI 79
COc1nnc(-c2ccc(C)cc2)c2ccccc12	none (no result: Bim-Mcl-1, Mcl1 Bid PPI, 14-3-3 Bad inh, eIF4E-4G inh, Mcl1 Noxa PPI)
Cc1ccc(-n2nc3ccc(NC(=O)c4ccco4)cc3n2)cc1	Mcl1 Bid PPI 66.2 (no result: Pf gametocyte)
CC1Cc2ccccc2N1C(=O)CSc1nnc(-c2ccc(S(=O)(=O)N3CCOCC3)cc2)n1C (configuration not stated)	none
CSc1cnn(Cc2ccccc2)c(=O)c1SCc1ccccc1	Mcl1 Noxa PPI 99.1 (no result: Pf gametocyte)
CCCn1nc(NC(=O)c2cccs2)c2cc3cc(OC)ccc3nc21	14-3-3 Bad inh 92[fluorescence artefact?]
FC(F)(F)c1ccc(-c2n[nH]c(=S)o2)nc1	none (no result: Bim-Mcl-1)
COc1cc(CN2CCN(C(=O)CC(C)C)CC2)cc(OC)c1OC	14-3-3 Bad inh 80 (no result: Pf gametocyte)
